# From PubChem BioAssay AID2685 (National Center for Advancing Translational Sciences (NCATS), 2010)
# “And” between values parts separate entries of the source, which are not always exact repeats. Equal values may be shown once. Among all 320,000 compounds or so, about 2,100 (0.66%) were called active. Another 53% or so got no clear call; they are omitted. Calls follow the shape of the dose curve; as a rule, active = well fitted inhibition curve with a large enough effect in the signal ratio, with a control signal flat (not every such curve was filed as active); inconclusive = small, poorly fitted or top-dose-only effect, or effect the other way, or a change in a side signal; inactive = flat fitted curve, though single readings scatter; the % refers to the signal ratio. The entries come from a sample that favours actives as a whole.
# Assay: qHTS Assay for Lipid Storage Modulators in Drosophila S3 Cells;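 as to cell number change: cells counted by Cell Tracker Red CMTPX staining in the red channel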
# Conditions: BODIPY lipid droplet fluorescence, 18-24 h, cells fed with added oleic acid; cell number change: measured here: cell count max response; series mostly up to 46.1 µM
# Summary of the method: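 Drosophila S3 cells got compounds at several concentrations plus oleic acid (400 uM solution). Laser-scanning cytometry with 488 nm excitation read lipid droplets at 500-530 nm and cells at 575-640 nm. Percent activity was relative to 20 uM Triacsin C.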
# Potency is read from the fitted curve at half-maximal effect.
Compound,Potency,cell number change [%]
NC(=O)c1nsc(C(=O)N(Cc2ccco2)C(C(=O)NCc2ccc(F)cc2)c2ccc(O)cc2)c1N (stereo unspecified),inactive,
COc1cc2c(cc1OC)C(c1cccc([N+](=O)[O-])c1)NC(=O)C2 (stereo unspecified),inactive,-2.94
COc1ccccc1COC(=O)c1ccc(S(=O)(=O)N2CCOCC2)cc1,inactive,-3.67
COc1cc(NC(=O)c2cccnc2)c(OC)cc1NC(=O)c1ccc(Br)cc1,inactive,15.3
Clc1nnc(N2CCCCC2)c2ccccc12,inactive,
C/C(=N\NC(=O)Cc1cccn1C)c1ccc([N+](=O)[O-])cc1,inactive,2.69
CCOC(=O)c1sc(NC(=O)c2ccccc2C(=O)O)c(C(=O)OCC)c1C,inactive,-2.04
Cc1cc(C)n2nc(C(=O)Nc3cccc(S(=O)(=O)N(C)c4ccccc4)c3)nc2n1,11.6 µM (active),-15.3
COC(=O)NNC(=O)c1ccccc1OC,inactive,-18.2
CC1CC1C(=O)OCC(=O)NCc1ccccc1Cl (stereo unspecified),32.6 µM (active),-18.4
CC(C)CCNC(=O)C1CCC(=O)N1CCc1ccccc1 (stereo unspecified),inactive,19.8
O=C(/C=C/c1cn(-c2ccccc2)nc1-c1cccnc1)N1CCCC1,inactive,-19.7
COc1ccc(C)cc1NS(=O)(=O)c1ccc2c(c1)N(C(C)=O)CCO2,inactive,6.45
COC(=O)CSc1nc(N2CCOCC2)c2c(c1C#N)CC(C)(C)N(C)C2,inactive,15.3
CCOC(=O)N1CCN(C(=O)c2ccc3c(=O)n(CCOC)c(=O)[nH]c3c2)CC1,inactive,1.58
Cc1cc(C)n2c(SCC#N)nnc2n1,inactive,
COc1cccc(CNC(=O)CCC(=O)N2Cc3cccc(OC)c3Oc3ncccc32)c1OC,inactive,
CC(C(=O)N1CCc2ccccc21)N1CCc2ccccc2C1 (stereo unspecified),inactive,-14.5
CCOc1ccc(C(=O)COC(=O)c2nn(CC)c(=O)c3ccccc23)cc1,inactive,18.9
Cc1ccc2nc(-c3ccc4c(c3)NC(=O)CO4)cn2c1,inactive,4.69
COc1ccc(C(=O)CC2SC(N)=NC2=O)cc1 (stereo unspecified),inactive,30

Compound,Potency,cell number change [%]
COc1ccc(C)cc1NC(=O)CSc1nc2scc(C)c2c(=O)[nH]1,inactive,10.8
COc1ccc(-c2cn[nH]c2-c2ccc(OCC(=O)NN)cc2O)cc1OC,inactive,12.9
CCc1ccc(C(=O)COC(=O)CNC(=O)COc2ccccc2)cc1,inactive,-0.597
O=C(N/N=C/c1ccc([N+](=O)[O-])o1)C(=O)Nc1ccc(C(=O)O)cc1,inactive,8.32
COc1ccc(C2CC(c3ccc4ccccc4c3OC(C)=O)=NN2C(=O)/C=C/c2ccccc2)cc1 (stereo unspecified),6.51 µM (active),-4.95
Cn1c(=O)c2sccc2n2c(CCCC(=O)NCc3ccc4c(c3)OCO4)nnc12,inactive,-24.9
COc1ccc(CCNC(=O)CN2C(=O)c3ccccc3S2(=O)=O)cc1OC,23.1 µM (active),-27.6
Cc1ccc(-c2ccc(/C=N/n3cnnc3)o2)cc1,inactive,8.97
Cc1cccc(N(NC(=O)C(C)(C)O)C(=O)c2ccccc2)c1,inactive,7.68
COc1ccccc1-n1c(SCC(=O)N2CCOCC2)nc(O)c(Cc2ccccc2)c1=O,13 µM (active),-8.86
CCCCn1c(N)c(N(CC(C)C)C(=O)c2cnccn2)c(=O)[nH]c1=O,inactive,-16.5
O=c1oc(-c2ccccc2)nc2sc3c(c12)CCCC3,inactive,
Cc1c(CNCCc2ccc(Cl)cc2)c(C(=O)O)c(C)n1Cc1ccccc1,inactive,
Cc1nc2ccccc2nc(C)c1=NO,inactive,8.5
Cc1ccc(Nc2cnn(C34CC5CC(CC(CC(=O)O)(C5)C3)C4)c(=O)c2Cl)c(Cl)c1,inactive,5.36
O=C(Nc1ccccn1)c1sc2cccc(F)c2c1Cl,inactive,9.28
COC(=O)CN(c1cccc(F)c1)S(C)(=O)=O,inactive,
COc1ccccc1N1CCN(C(=O)C(=O)c2cn(CC(=O)N3CCCCCC3)c3ccccc23)CC1,11.6 µM (active),-23.8
CCOc1cc(C(=O)NCC2CCCO2)cc(OCC)c1OCC (stereo unspecified),inactive,
Cc1ccccc1S(=O)(=O)Cc1ccc(C(=O)NC2CCCCC2C)o1 (stereo unspecified),inactive,
COc1cc2ccccc2cc1C(=O)NC(=S)Nc1cc(C(=O)O)ccc1C,inactive,-26.2

Compound,Potency,cell number change [%]
CNc1oc(-c2ccc(F)cc2)nc1S(=O)(=O)c1ccccc1,inactive,11.1
CC(C)(C)C(=O)COC(=O)c1ccc2c(c1)C(=O)N(Cc1ccco1)C2=O,0.259 µM (active),2.14
CN(C)CCCNC(=O)C1CCNCC1,inactive,-14.6
Cc1ccc(OCC(=O)n2cnnc2N)c(C)c1,inactive,-14.9
CN1C(=S)SC(C)(C)C1(C)NO (stereo unspecified),1.64 µM (active),0.152
COC(=O)Nc1c(C(=O)OC)cc(OC)c(OC)c1OC,16.4 µM (active),-8.23
O=C(CCl)N1c2ccccc2OCC1c1ccccc1 (stereo unspecified),inactive,-20.4
S=C(NC1CC1)N1CCCc2ccccc21,inactive,
COc1ccc(Cc2nc3ccc(C(=O)NCc4cc(C)no4)cc3o2)cc1OC,inactive,-13.7
COc1cc(OC)c(OC)cc1/C=N/n1c(C)nc2ccccc2c1=O,inactive,16.2
CN(Cc1ccco1)c1ncnc2ccc(-c3ccoc3)cc12,-1.69% and -0.798%,
CC[n+]1c(S(=O)(=O)[O-])ccc2ccc(C)cc21,inactive,3.16
COc1cc(NC(=O)c2ccccc2Cl)ccc1NC(=O)c1cccs1,inactive,16.4
CCOC(=O)C(C(=O)OCC)c1c([N+](=O)[O-])c(=O)n2c3c(cccc13)CCC2,inactive,0.163
CCCCCCCCNC(=O)c1cccnc1SCC(=O)Nc1ccc(OC)cc1OC,20.6 µM (active),-25.3
COc1ccccc1CNC(=O)c1oc2ccc(S(=O)(=O)N3CCOCC3)cc2c1C,29.1 µM (active),-8.7
Cn1c2ccccc2c2nnc(SCC(=O)NC3CCCC3)nc21,inactive,-23.7
CC(C)c1c(C(=O)N/N=C/c2cccnc2)nnn1-c1nonc1N,inactive,-22.2
CCOc1ccc(-n2ccc(=O)c(C(=O)Nc3ccc(S(=O)(=O)Nc4nccs4)cc3)n2)cc1,inactive,-6.87
